Assays:
Test in all cases: DAPPL (digital affinity profiling via proximity ligation, sequencing); 10 mM Tris-HCl pH 7.5, 50 mM NaCl, 1 mM DTT, 4% glycerol, room temperature, 30 min; GST-TFs on glutathione beads, 16-mer random dsDNA library, 0.1% formaldehyde crosslink after washing; high values mean tight binding
Conditions in all cases: protein: recombinant; tags: N-terminal GST; dsDNA, one strand shown
ERF = target: T1, ERF (Homo sapiens, UniProt P50548 1-548)
T1 sequence: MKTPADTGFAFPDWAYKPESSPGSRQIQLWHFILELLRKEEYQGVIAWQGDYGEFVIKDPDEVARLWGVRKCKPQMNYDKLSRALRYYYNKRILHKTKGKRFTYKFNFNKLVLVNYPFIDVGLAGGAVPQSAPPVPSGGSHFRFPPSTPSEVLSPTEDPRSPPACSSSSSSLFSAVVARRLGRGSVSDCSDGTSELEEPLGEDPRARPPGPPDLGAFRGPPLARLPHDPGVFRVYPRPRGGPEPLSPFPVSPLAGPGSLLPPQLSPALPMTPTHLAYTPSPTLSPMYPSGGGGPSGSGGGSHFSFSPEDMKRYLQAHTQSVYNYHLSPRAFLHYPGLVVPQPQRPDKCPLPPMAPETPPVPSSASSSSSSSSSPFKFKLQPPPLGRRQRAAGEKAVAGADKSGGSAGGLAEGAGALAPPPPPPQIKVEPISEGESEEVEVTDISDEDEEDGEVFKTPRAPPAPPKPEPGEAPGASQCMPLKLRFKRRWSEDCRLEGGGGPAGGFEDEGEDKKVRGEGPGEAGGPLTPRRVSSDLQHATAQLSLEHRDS
How it was run: (§1)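 Human transcription factors were made in yeast as GST fusions, captured on glutathione beads and barcoded with DNA. With a tag-only sample included, the pool was incubated with 200 nmole of a random double-stranded 16-mer DNA library in Tris/NaCl/DTT/glycerol buffer at room temperature for 30 min, then crosslinked with 0.1% formaldehyde after washing, ligated by proximity, amplified and sequenced. For binding signal, each hexamer's read frequency for a factor is divided by its frequency for the tag-only sample.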

ETV3L = target: T2, ETV3L (Homo sapiens, UniProt Q6ZN32 1-361)
T2 sequence: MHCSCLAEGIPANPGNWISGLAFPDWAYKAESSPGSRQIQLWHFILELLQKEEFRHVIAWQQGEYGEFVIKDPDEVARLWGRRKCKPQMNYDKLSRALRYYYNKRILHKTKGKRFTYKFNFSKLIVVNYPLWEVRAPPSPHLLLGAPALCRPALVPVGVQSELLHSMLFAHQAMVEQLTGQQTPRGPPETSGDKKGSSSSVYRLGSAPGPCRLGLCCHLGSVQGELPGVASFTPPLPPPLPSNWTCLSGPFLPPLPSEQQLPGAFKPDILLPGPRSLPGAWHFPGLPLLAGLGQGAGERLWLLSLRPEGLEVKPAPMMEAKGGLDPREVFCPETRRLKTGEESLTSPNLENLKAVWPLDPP
How it was run: as §1

ETS2 = target: T3, ETS2 (Homo sapiens, UniProt P15036 1-469)
T3 sequence: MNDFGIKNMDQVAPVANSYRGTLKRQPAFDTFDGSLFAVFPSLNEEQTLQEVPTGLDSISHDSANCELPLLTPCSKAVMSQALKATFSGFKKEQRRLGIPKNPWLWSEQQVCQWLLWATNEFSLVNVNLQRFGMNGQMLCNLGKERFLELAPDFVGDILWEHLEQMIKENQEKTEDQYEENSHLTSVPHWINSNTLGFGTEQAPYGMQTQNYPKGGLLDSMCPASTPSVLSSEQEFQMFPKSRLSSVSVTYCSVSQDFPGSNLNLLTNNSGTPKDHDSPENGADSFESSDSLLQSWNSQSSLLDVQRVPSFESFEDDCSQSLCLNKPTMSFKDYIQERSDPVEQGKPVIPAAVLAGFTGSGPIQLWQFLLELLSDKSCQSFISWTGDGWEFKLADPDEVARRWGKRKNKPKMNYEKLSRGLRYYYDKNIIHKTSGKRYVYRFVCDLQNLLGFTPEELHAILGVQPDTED
How it was run: as §1

SPDEF = target: T4, SPDEF (Homo sapiens, UniProt O95238 1-335)
T4 sequence: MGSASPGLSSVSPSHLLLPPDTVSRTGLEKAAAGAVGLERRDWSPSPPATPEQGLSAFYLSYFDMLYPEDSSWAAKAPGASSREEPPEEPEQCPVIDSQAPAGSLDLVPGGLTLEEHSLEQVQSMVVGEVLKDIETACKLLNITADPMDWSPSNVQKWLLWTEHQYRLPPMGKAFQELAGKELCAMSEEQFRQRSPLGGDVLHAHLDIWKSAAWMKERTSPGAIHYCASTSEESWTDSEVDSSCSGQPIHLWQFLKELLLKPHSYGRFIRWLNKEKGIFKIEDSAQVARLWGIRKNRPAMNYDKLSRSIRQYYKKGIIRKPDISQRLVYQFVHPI
How it was run: as §1

ETV7 = target: T5, ETV7 (Homo sapiens, UniProt Q9Y603 1-341)
T5 sequence: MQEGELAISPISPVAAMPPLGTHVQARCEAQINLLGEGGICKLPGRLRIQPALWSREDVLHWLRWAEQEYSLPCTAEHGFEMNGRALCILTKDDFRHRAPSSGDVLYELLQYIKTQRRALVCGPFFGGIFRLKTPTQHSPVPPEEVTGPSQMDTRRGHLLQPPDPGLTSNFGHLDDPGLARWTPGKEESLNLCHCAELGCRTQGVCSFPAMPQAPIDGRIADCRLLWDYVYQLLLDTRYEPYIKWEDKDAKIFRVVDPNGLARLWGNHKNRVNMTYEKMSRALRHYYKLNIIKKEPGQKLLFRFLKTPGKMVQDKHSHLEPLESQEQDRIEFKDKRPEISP
How it was run: as §1

ELF5 = target: T6, ELF5 (Homo sapiens, UniProt Q9UKW6-2 1-255)
T6 sequence: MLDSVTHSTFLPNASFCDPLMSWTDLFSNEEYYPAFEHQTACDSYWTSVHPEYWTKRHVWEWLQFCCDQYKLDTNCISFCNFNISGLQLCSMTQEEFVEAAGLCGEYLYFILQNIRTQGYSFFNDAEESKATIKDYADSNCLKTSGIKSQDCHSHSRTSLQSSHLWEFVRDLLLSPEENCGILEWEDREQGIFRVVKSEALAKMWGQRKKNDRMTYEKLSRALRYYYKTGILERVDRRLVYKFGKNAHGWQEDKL
How it was run: as §1

ETV3 = target: T7, ETV3 (Homo sapiens, UniProt P41162-2 1-143)
T7 sequence: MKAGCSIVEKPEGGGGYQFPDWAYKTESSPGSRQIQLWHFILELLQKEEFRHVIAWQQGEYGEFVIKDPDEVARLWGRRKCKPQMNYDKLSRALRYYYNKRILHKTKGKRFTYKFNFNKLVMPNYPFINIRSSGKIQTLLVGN
How it was run: as §1

ETV6 = ETV6 (Homo sapiens, UniProt P41212 1-452)
How it was run: as §1

ETV6, sequence (P41212 whole entry): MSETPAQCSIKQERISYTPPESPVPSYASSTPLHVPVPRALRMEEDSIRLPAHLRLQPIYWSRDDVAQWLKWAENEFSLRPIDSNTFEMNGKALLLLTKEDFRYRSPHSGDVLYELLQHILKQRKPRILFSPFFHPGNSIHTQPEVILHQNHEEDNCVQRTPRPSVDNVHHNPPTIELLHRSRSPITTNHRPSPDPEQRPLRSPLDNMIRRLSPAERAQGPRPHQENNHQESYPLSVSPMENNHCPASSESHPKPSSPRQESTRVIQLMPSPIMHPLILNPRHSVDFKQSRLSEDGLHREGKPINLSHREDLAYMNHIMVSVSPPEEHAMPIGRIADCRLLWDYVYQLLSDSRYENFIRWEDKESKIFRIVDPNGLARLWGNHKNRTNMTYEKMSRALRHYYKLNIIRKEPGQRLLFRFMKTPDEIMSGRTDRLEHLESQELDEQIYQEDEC

| Sequence | binding signal (ERF) | binding signal (ETV3L) | binding signal (ETS2) | binding signal (SPDEF) | binding signal (ETV7) | binding signal (ELF5) | binding signal (ETV3) | binding signal (ETV6) |
| --- | --- | --- | --- | --- | --- | --- | --- | --- |
| CTCTCT | 1.63 fold enrichment (6-mer frequency, TF over GST control) | 1.6 fold enrichment (6-mer frequency, TF over GST control) | 1.43 fold enrichment (6-mer frequency, TF over GST control) | 1.59 fold enrichment (6-mer frequency, TF over GST control) | 1.56 fold enrichment (6-mer frequency, TF over GST control) | 1.41 fold enrichment (6-mer frequency, TF over GST control) | 1.68 fold enrichment (6-mer frequency, TF over GST control) | 1.59 fold enrichment (6-mer frequency, TF over GST control) |
| TCCATG | 1.1 fold enrichment (6-mer frequency, TF over GST control) | 1.17 fold enrichment (6-mer frequency, TF over GST control) | 1.1 fold enrichment (6-mer frequency, TF over GST control) | 1.1 fold enrichment (6-mer frequency, TF over GST control) | 1.03 fold enrichment (6-mer frequency, TF over GST control) | 1.11 fold enrichment (6-mer frequency, TF over GST control) | 1.19 fold enrichment (6-mer frequency, TF over GST control) | 1.2 fold enrichment (6-mer frequency, TF over GST control) |
| AAAACT | 1.2 fold enrichment (6-mer frequency, TF over GST control) | 1.19 fold enrichment (6-mer frequency, TF over GST control) | 1.24 fold enrichment (6-mer frequency, TF over GST control) | 1.09 fold enrichment (6-mer frequency, TF over GST control) | 1.29 fold enrichment (6-mer frequency, TF over GST control) | 1.27 fold enrichment (6-mer frequency, TF over GST control) | 1.21 fold enrichment (6-mer frequency, TF over GST control) | 1.19 fold enrichment (6-mer frequency, TF over GST control) |
| GTTCTC | 1.22 fold enrichment (6-mer frequency, TF over GST control) | 1.35 fold enrichment (6-mer frequency, TF over GST control) | 1.24 fold enrichment (6-mer frequency, TF over GST control) | 1.22 fold enrichment (6-mer frequency, TF over GST control) | 1.26 fold enrichment (6-mer frequency, TF over GST control) | 1.25 fold enrichment (6-mer frequency, TF over GST control) | 1.35 fold enrichment (6-mer frequency, TF over GST control) | 1.23 fold enrichment (6-mer frequency, TF over GST control) |
| TGCTAT | 1.33 fold enrichment (6-mer frequency, TF over GST control) | 1.4 fold enrichment (6-mer frequency, TF over GST control) | 1.52 fold enrichment (6-mer frequency, TF over GST control) | 1.48 fold enrichment (6-mer frequency, TF over GST control) | 1.43 fold enrichment (6-mer frequency, TF over GST control) | 1.33 fold enrichment (6-mer frequency, TF over GST control) | 1.45 fold enrichment (6-mer frequency, TF over GST control) | 1.38 fold enrichment (6-mer frequency, TF over GST control) |
| AACGCT | 1.26 fold enrichment (6-mer frequency, TF over GST control) | 1.15 fold enrichment (6-mer frequency, TF over GST control) | 1.13 fold enrichment (6-mer frequency, TF over GST control) | 1.2 fold enrichment (6-mer frequency, TF over GST control) | 1.24 fold enrichment (6-mer frequency, TF over GST control) | 1.19 fold enrichment (6-mer frequency, TF over GST control) | 1.24 fold enrichment (6-mer frequency, TF over GST control) | 1.27 fold enrichment (6-mer frequency, TF over GST control) |
| AATGCG | 1.18 fold enrichment (6-mer frequency, TF over GST control) | 1.36 fold enrichment (6-mer frequency, TF over GST control) | 1.3 fold enrichment (6-mer frequency, TF over GST control) | 1.26 fold enrichment (6-mer frequency, TF over GST control) | 1.21 fold enrichment (6-mer frequency, TF over GST control) | 1.3 fold enrichment (6-mer frequency, TF over GST control) | 1.22 fold enrichment (6-mer frequency, TF over GST control) | 1.29 fold enrichment (6-mer frequency, TF over GST control) |
| TCCTCA | 1.32 fold enrichment (6-mer frequency, TF over GST control) | 1.62 fold enrichment (6-mer frequency, TF over GST control) | 1.56 fold enrichment (6-mer frequency, TF over GST control) | 1.59 fold enrichment (6-mer frequency, TF over GST control) | 1.38 fold enrichment (6-mer frequency, TF over GST control) | 2.13 fold enrichment (6-mer frequency, TF over GST control) | 1.61 fold enrichment (6-mer frequency, TF over GST control) | 1.54 fold enrichment (6-mer frequency, TF over GST control) |
| TCTCCC | 1.89 fold enrichment (6-mer frequency, TF over GST control) | 1.61 fold enrichment (6-mer frequency, TF over GST control) | 1.6 fold enrichment (6-mer frequency, TF over GST control) | 1.6 fold enrichment (6-mer frequency, TF over GST control) | 1.57 fold enrichment (6-mer frequency, TF over GST control) | 1.7 fold enrichment (6-mer frequency, TF over GST control) | 1.71 fold enrichment (6-mer frequency, TF over GST control) | 1.76 fold enrichment (6-mer frequency, TF over GST control) |

From article PMC7862700, “An all-to-all approach to the identification of sequence-specific readers for epigenetic DNA modifications on cytosine”
